Source: PubChem BioAssay
The source made the active and inactive calls. No rule for the calls is given here.

Target: Pantothenate synthetase (Mycobacterium tuberculosis (strain ATCC 25618 / H37Rv)) (UniProt P9WIL5)
Experiment: Recombinant Mtb pantothenate synthetase (PanC) inhibitors, coupled enzyme, confirmatory (AID 375);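 also: 0% = full reaction with vehicle and 100% = no enzyme background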
Settings: coupled enzyme assay; at 10 µM, stronger effect = higher value

Pantothenate synthetase (Mycobacterium tuberculosis (strain ATCC 25618 / H37Rv)), sequence (P9WIL5 whole entry, looked up): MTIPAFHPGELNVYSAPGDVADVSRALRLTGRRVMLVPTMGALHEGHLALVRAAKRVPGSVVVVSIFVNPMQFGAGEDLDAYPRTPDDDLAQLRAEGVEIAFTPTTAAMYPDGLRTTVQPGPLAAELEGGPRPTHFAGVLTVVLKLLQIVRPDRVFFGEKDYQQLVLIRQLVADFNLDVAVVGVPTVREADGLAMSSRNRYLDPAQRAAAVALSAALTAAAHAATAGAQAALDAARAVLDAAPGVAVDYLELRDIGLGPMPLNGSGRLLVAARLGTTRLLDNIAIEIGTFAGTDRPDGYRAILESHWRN

Compound | inhibition
COCCCNC(=O)c1ccc2c(c1)OCO2 | 1% (inactive)
Cc1ccc(OCC(O)Cn2c(NCCc3ccccc3)nc3c2c(=O)[nH]c(=O)n3C)cc1 (stereo not given) | 0% (inactive)
CC1(c2ccc(OC(F)F)cc2)NC(=O)N(CC(=O)Nc2ccc3c(c2)OCO3)C1=O (stereo not given) | 3% (inactive)
COCCn1c(CN2CCN(c3ccccc3F)CC2)nc2c1c(=O)n(C)c(=O)n2C | 6% (inactive)
Cc1ccc(Cn2c(=N)c(C(=O)NCc3ccco3)cc3c(=O)n4ccccc4nc32)cc1 | 1% (inactive)
O=C(c1ccc(F)cc1)C1CCN(CCn2c(=O)[nH]c3ccccc3c2=O)CC1 | 0% (inactive)
COc1cccc(-c2cc3nc4c(c(N5CCC6(CC5)OCCO6)n3n2)CCCC4)c1 | 0% (inactive)
C/C(=N\O)C(=O)C(CN1CCCCC1)CN1CCCCC1 | 0% (inactive)
CCNc1oc(COc2cccc(C)c2)nc1C#N | 5% (inactive)
CSc1nsc(SCC(=O)N2CCc3ccccc32)n1 | 8% (inactive)
COC(=O)CN1C(=O)CC(C)(C)S(=O)c2ccccc21 (stereo not given) | 0% (inactive)
COC(=O)c1oc2ccc(Br)cc2c1NC(C)=O | 0% (inactive)
COc1ccccc1NC(=O)Cc1noc(CSc2cc(C)c3ccccc3n2)n1 | 0% (inactive)
Cc1ccc(S(=O)(=O)N(C)c2ccc(OCC(=O)OCc3c(C)noc3C)cc2)cc1 | 0% (inactive)
O=C(O)c1cc2nc(-c3ccc(F)cc3)cc(C(F)(F)F)n2n1 | 2% (inactive)
O=C(c1cccc(C(=O)N2CCN(c3ccccc3)CC2)c1)N1CCN(c2ccccc2)CC1 | 0% (inactive)
O=C(Cn1cc2c(n1)CCCCC2)N1CCc2ccccc2C1 | 0% (inactive)
CCOC(=O)c1cc(NC(=O)SCC(=O)O)c(C)nc1C | 0% (inactive)
c1cn2cc(CSC3CCCCC3)nc2s1 | 2% (inactive)
O=C(c1ncc[nH]1)c1ccccc1C(=O)N1CCOCC1 | 1% (inactive)

Compound | inhibition
COc1cc(-c2nnc(SCC(=O)c3cc(C)n(CC4CCCO4)c3C)o2)cc(OC)c1OC (stereo not given) | 0% (inactive)
N#Cc1ccccc1Cn1c(=O)n(Cc2ccc(C(=O)NCc3ccco3)cc2)c(=O)c2sccc21 | 9% (inactive)
Cc1ccc(SCCC(=O)N(C)C)cc1 | 0% (inactive)
O=C(CP(=O)(CO)CO)c1ccc(Cl)cc1 | 0% (inactive)
Cc1ccc(NC(=O)c2ccco2)c(NC(=O)CN2C(=O)c3ccccc3C2=O)c1 | 7% (inactive)
CCC(C)n1ncn(-c2ccc(N3CCN(c4ccc(OCC5COC(Cn6cncn6)(c6ccc(Cl)cc6Cl)O5)cc4)CC3)cc2)c1=O (stereo not given) | 8% (inactive)
O=S(=O)(c1cccs1)N1CCN(C/C=C/c2ccccc2)CC1 | 0% (inactive)
CC(=O)c1ccc(OC(=O)c2cccs2)cc1 | 0% (inactive)
Nc1cc(N)nc(SCc2ccccc2)n1 | 0% (inactive)
COc1ccc2c(c1)Sc1ccccc1N2CCN(C)C | 3% (inactive)
C=C(C)c1cccc(C(C)(C)NC(=O)Nc2ncccn2)c1 | 0% (inactive)
Nc1ncnc2nc(SCCN3CCCCC3)[nH]c12 | 4% (inactive)
CCCCNC(=O)Nc1ccnn1C1CCCCC1 | 1% (inactive)
CCc1nc(C)c(C#N)c2cc(OC)c(OC)cc12 | 0% (inactive)
Cc1ccc(Cl)cc1N1CCN(C(=O)C2CCCN(S(=O)(=O)c3cnc[nH]3)C2)CC1 (stereo not given) | 0% (inactive)
C/C=C/Cn1c(SCCCc2ccccc2)nc2c1c(=O)[nH]c(=O)n2C | 0% (inactive)
COC(=O)CC1SC(=O)NC1=O (stereo not given) | 0% (inactive)
COCCCC/C(=N\OCCN)c1ccc(C(F)(F)F)cc1 | 0% (inactive)
COC(=O)CSc1nnc(CSc2nc(C)cc(C)n2)n1Cc1ccco1 | 0% (inactive)
COC(=O)Nc1ccc(S(=O)(=O)N(C)CC(F)(F)C(F)F)cc1 | 6% (inactive)
